Source: PubChem BioAssay AID1508601 (ICCB-Longwood Screening Facility, Harvard Medical School, 2020)
In all, about 5,700 compounds went through this assay and about 85 (1%) were called active. Cut-off read from the data, not from the text of the source: active = p53-positive nuclei above about 36% (passing the limit was not always enough); inactive = the rest. Many of the other results were omitted from the sample, so actives are more common in it than they were.

Tests used:
[1] = p53 stabilisation in HPV-positive human cells, imaging, p53-positive nuclei imaging, 24 h, 48 h (AID 1508601); details: 24/48 h
[2] = target: Cellular tumor antigen p53 (Homo sapiens) (UniProt P04637); test: as above; details: 24/48 h, stronger effect = higher value
[3] = measured here: cell number at 24 h, Library stock concentration: 80 uM
[4] = measured here: cell number at 24 h, Library stock concentration: 400 uM
[5] = measured here: cell number at 24 h, Library stock concentration: 2 mM
[6] = measured here: cell number at 24 h, Library stock concentration: 10 mM
[7] = measured here: cell number at 48 h, Library stock concentration: 80 uM
[8] = measured here: cell number at 48 h, Library stock concentration: 400 uM
[9] = measured here: cell number at 48 h, Library stock concentration: 2 mM
[10] = measured here: cell number at 48 h, Library stock concentration: 10 mM
[11] = Library stock concentration: 80 uM
[12] = Library stock concentration: 400 uM
[13] = Library stock concentration: 2 mM
[14] = Library stock concentration: 10 mM
[15] = measured here: p53 positive nuclei at 24 h, Library stock concentration: 80 uM
[16] = measured here: p53 positive nuclei at 24 h, Library stock concentration: 400 uM
[17] = measured here: p53 positive nuclei at 24 h, Library stock concentration: 2 mM
[18] = measured here: p53 positive nuclei at 24 h, Library stock concentration: 10 mM
[19] = measured here: cell number at 24 h, Library stock concentration: 3.33 mM
[20] = measured here: cell number at 48 h, Library stock concentration: 3.33 mM
[21] = Library stock concentration: 3.33 mM
[22] = measured here: p53 positive nuclei at 24 h, Library stock concentration: 3.33 mM

Chain of Cellular tumor antigen p53 (Homo sapiens) (P04637 whole entry, looked up): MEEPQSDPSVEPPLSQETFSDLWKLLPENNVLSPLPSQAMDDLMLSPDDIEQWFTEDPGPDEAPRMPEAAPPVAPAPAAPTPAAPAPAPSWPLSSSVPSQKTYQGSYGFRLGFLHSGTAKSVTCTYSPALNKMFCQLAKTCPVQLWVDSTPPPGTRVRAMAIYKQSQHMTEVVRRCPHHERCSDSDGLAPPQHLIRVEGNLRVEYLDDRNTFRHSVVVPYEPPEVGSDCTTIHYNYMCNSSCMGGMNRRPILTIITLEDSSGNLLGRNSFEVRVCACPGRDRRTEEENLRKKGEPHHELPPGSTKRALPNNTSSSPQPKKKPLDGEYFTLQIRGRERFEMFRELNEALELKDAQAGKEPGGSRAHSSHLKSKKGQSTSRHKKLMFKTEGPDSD

SMILES | nuclei count, normalised [1, 3] [%] | nuclei count, normalised [1, 4] [%] | nuclei count, normalised [1, 5] [%] | nuclei count, normalised [1, 6] [%] | nuclei count, normalised [1, 7] [%] | nuclei count, normalised [1, 8] [%] | nuclei count, normalised [1, 9] [%] | nuclei count, normalised [1, 10] [%] | p53-positive nuclei, normalised [2, 11] | p53-positive nuclei, normalised [2, 12] | p53-positive nuclei, normalised [2, 13] | p53-positive nuclei, normalised [2, 14] | p53-positive nuclei, normalised [2, 15] [%] | p53-positive nuclei, normalised [2, 16] [%] | p53-positive nuclei, normalised [2, 17] [%] | p53-positive nuclei, normalised [2, 18] [%] | nuclei count, normalised [1, 19] [%] | nuclei count, normalised [1, 20] [%] | p53-positive nuclei, normalised [2, 21] | p53-positive nuclei, normalised [2, 22] [%]
CC(C)CC(NC(=O)C(CCc1ccccc1)NC(=O)CN1CCOCC1)C(=O)NC(Cc1ccccc1)C(=O)NC(CC(C)C)C(=O)[C@@]1(C)CO1 (stereo partly specified) |  |  |  |  |  |  |  |  |  |  |  |  |  |  |  |  | 36.4 | 30.5 | 104% (active) | 117
CC(C)C(N)C(=O)NC(Cc1ccccc1)C(=O)O (stereo unspecified) | 118 | 113 | 112 | 113 | 107 | 100 | 103 | 102 | -0.188% (inactive) | 0.0868% (inactive) | -0.0686% (inactive) | -0.0304% (inactive) | -0.0726 | -0.0759 | 0.0367 | -0.118 |  |  |  | 
CSCCC(NC=O)C(=O)NC(CC(C)C)C(=O)NC(Cc1ccccc1)C(=O)O (stereo unspecified) | 96 | 92.8 | 99 | 101 | 97.1 | 91.9 | 96.7 | 99.8 | -0.172% (inactive) | -0.159% (inactive) | -0.166% (inactive) | -0.212% (inactive) | -0.106 | -0.0972 | -0.166 | -0.105 |  |  |  | 
O=C(Cc1ccc(-c2ccc(OCCN3CCOCC3)cc2)cn1)NCc1ccccc1 | 42.9 | 41.4 | 40 | 39.3 | 27.3 | 26.6 | 28.3 | 26.9 | 3.36% (inactive) | 4.39% (inactive) | 2.81% (inactive) | 4.55% (inactive) | -0.0362 | 1.51 | 1.32 | 1.31 | 41.1 | 30.8 | 2.58% (inactive) | 0.97
CC(C)c1nc(CN(C)C(=O)NC(CCN2CCOCC2)C(=O)NC(CCC(Cc2ccccc2)NC(=O)OCc2cncs2)Cc2ccccc2)cs1 (stereo unspecified) |  |  |  |  |  |  |  |  |  |  |  |  |  |  |  |  | 98.1 | 96.3 | 4.22% (inactive) | 4.44
CC(C)CC(C(=O)NC(Cc1ccc(OCc2ccccc2)cc1)C(=O)NC(C)(C)C)N(C)Cc1ccc(C(C)(C)C)cc1 (stereo unspecified) | 108 | 108 | 110 | 113 | 103 | 105 | 103 | 109 | 0.116% (inactive) | -0.221% (inactive) | 0.074% (inactive) | -0.262% (inactive) | -0.0604 | -0.22 | -0.108 | -0.169 |  |  |  | 
